# Sampled rows, rich in hits. Any-hit rate of the full collection: about 7.4%.
# SNCA viab count: GF-AFC viability counterscreen for inhibitors of alpha-synuclein gene (SNCA) expression | Potency, µM (series often up to 57.1 µM), without a hit: at the highest dose activity change, negative = cytotoxicity, most hits filed as cytotoxic | actives 0.12% (n = 150,000) | HEK-293-SNCA-luc viability, GF-AFC fluorescence, 24 h;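 also: 0% = DMSO-treated cells and -100% = medium-only wells without cells; nearly all actives have a fitted effect of over 30% in size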
#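 HEK-293-SNCA-luc cells (1500/well) plated 24 h, then exposed 24 h to a dilution series; GF-AFC added 30 min at 37C, fluorescence 405/540 nm; normalised to medium-only and DMSO wells, Hill fit.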
# 3T3 cytotox: Cytotoxic Profiling in NIH 3T3 Cell Line of Diverse Libraries Using Quantitative High-Throughput Screening | actives 4.3% (n = 94,000) | NIH 3T3 viability, CellTiter-Glo ATP luminescence, 48-72 h | Potency, µM (highest dose often 96.7 µM), for the others: top-dose activity change, negative = cytotoxicity, actives largely listed as inhibitors; also: nearly all actives have a fitted effect of over 55% in size
#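 Luminescent ATP readout (CellTiter-Glo, 10 min RT) after 48 or 72 hr compound exposure of NIH 3T3 cells seeded at 400 cells/well in 1536-well format; quantitative HTS.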
# SNCA expr inh: Primary qHTS assay for inhibitors of alpha-synuclein gene (SNCA) expression; HEK-293 SNCA-luciferase knock-in, luminescence, 24 h; Potency, µM (titrated, usually from 57.2 µM), for inactives: top-dose activity change, negative = inhibition, actives largely listed as inhibitors; actives 0.17% (n = 140,000); AID 1671194, 2021;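 also: plate controls were DMSO cells for no effect and cell-free wells for full effect; nearly all actives have a fitted effect of over 45% in size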
# FLuc inh: Firefly luciferase inhibition profiling of diverse chemical library using quantitative high-throughput screening. Luciferin 4-monooxygenase (Photinus pyralis), P08659. purified P. pyralis luciferase, luminescence, biochemical. Potency, µM (top dose mostly 115 µM), actives largely listed as inhibitors. actives 2.5% (n = 76,000). AID 1347043, 2019; also: nearly all actives have a fitted effect of over 65% in size
#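 FLuc 10nM, D-luciferin 10uM, ATP 10uM, Mg acetate 10mM, Tris acetate pH 7.5, Tween/BSA; cpd qHTS; enzyme added last; CCD luminescence.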
# NPR1 antag: Natriuretic polypeptide receptor (hNpr1) antagonism - Primary qHTS; Atrial natriuretic peptide receptor 1 (Homo sapiens), P16066; Potency, µM (titrated, usually from 46.3 µM), inactives show top-dose activity change, negative = inhibition, actives largely listed as inhibitors; actives 1.6% (n = 76,000); HEK293 hNpr1 GloSensor cGMP, ANP-stimulated luminescence; calls by dose curve; also: nearly all actives have a fitted effect of over 60% in size
#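 Compound pre-incubated 30 min at room temperature on GloSensor-loaded HEK293 cells stably carrying hNpr1 and the pGS-40F cGMP biosensor. Stimulation uses hNppA at 0.1 nM final; luminescence is taken at baseline and 20 min post-agonist.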
# HEK cytotox: Cytotoxic Profiling in HEK 293 Cell Line of Diverse Libraries Using Quantitative High-Throughput Screening; HEK 293 viability, ATP luminescence (CellTiter-Glo), 48-72 h; Potency, µM (doses to about 115 µM), inactives show at the highest dose activity change, negative = cytotoxicity, hits mostly inhibitors; actives 6.6% (n = 94,000); also: nearly all actives have a fitted effect of over 60% in size
#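 Luminescence from cellular ATP, measured with CellTiter-Glo, indicates HEK 293 viability. Cells plated at 250 cells/well are treated with compound for 48 or 72 hr at 37 degree Celsius before reagent addition.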
# * marks the source's active call; other numbers are inactive results; i = inactive; ? = inconclusive; . = not tested or not shown; ! = not confirmed by another sample; [ ] = dose if it differs, or a comment. Unless noted, calls follow the shape of the dose curve; as a rule, active = well fitted curve in the direction sought with a large enough effect; inconclusive = small, poorly fitted or top-dose-only effect, or another doubt; inactive = no such curve, though single readings can be large; an effect the other way counts as inactive or inconclusive. Unless noted, % is scaled to controls: 0 for no effect and ±100 for the full control effect; potency is read from the fitted curve at half-maximal effect.
SMILES,SNCA viab count,3T3 cytotox,SNCA expr inh,FLuc inh,NPR1 antag,HEK cytotox
COCCOC1CCOC2(CCN(C(=O)NCc3ccc(F)cc3)CC2)C1 (stereo not given),1%[12.5 µM],-9%,-7%,i,0%,5%
O=[N+]([O-])c1cccc(-c2noc([C@@H]3Cc4nc[nH]c4CN3CC3CCCCC3)n2)c1,?,71µM*,?,i,-14%[70.6 µM],56µM*
O=C(NCc1ccc(Cl)cc1)c1ccc2nnc(-c3ccc(Cl)cc3Cl)n2c1,5%,32µM*,-12%,.,.,?
Fc1ccccc1Nc1cnc2ccc(-c3ccccc3)nn12,-2%[87.6 µM],?,?,i,-8%[70.6 µM],100µM*
COCC(=O)NC[C@H]1CCN(Cc2cccc(C)c2)C[C@H]1N(C)C,3%[12.5 µM],-6%,20%,i,9%,2%
O=C1CN(C(=O)c2ccc(Cl)cc2)CC(O)CN1CCOc1ccccc1 (stereo not given),.,-26%,.,.,.,?
CC(C)(C)C(=O)N1CCC2(CC1)CCN(Cc1cccs1)c1ccccc1O2,-15%,?,24%,i,-27%,35µM*
N#Cc1cccc(C(=O)Nc2ccc([C@H]3OCC(=O)N(Cc4ccc(F)cc4)[C@@H]3CO)cc2)c1,0%,-29%,-20%,i,-2%,?
Fc1ccccc1-c1cc2c(ccn2Cc2ccncc2)c(N2CCOCC2)n1,-14%[87.6 µM],35µM*,-21%[87.6 µM],i,-1%[70.6 µM],89µM*
CC1Oc2ccc(NC(=O)C3CC3)cc2CN(CCc2ccc(F)cc2)C1=O (stereo not given),-7%,?,7%,i,0%,?
CC(CNc1nccc(C2(c3ccccc3Cl)CCNCC2)n1)CN(C)C (stereo not given),-20%,?,23%,i,6%,-27%
c1ccc(CN2CC[C@H](c3nc4ccccc4o3)C2)nc1,-10%[87.6 µM],?,84%[87.6 µM],i,-7%[70.6 µM],-13%[230 µM]
Cc1noc(-c2ccc(OC3CN(C(=O)c4cccc5[nH]ccc45)C3)cc2)n1,-17%,?,61%,35µM*,?,?
O=C(COc1ccccc1)N1CCNc2cnc(Nc3cccc(F)c3)nc2C1,-13%[87.6 µM],?,8%[87.6 µM],i,-8%[70.6 µM],?
O=C(Nc1ccc2c(c1)OCO2)C1CCc2sc(C(=O)N3CCCC3)cc2C1 (stereo not given),-27%,22µM*,18%,?,?,32µM*
CCc1nc2c(c(-c3ccc(Cl)cc3)n1)CCN(Cc1ccc(OC)cc1)CC2,-4%,?,-20%,i,2%,?
COc1ccccc1-c1cccc(CN2CCC(NC(=O)c3ccccc3Cl)CC2)c1,-2%,?,-7%,.,.,79µM*
CC(=O)N1CCC(CC(=O)N2CC(c3nc(CCOc4cccc(C)c4)no3)C2)CC1,17%,-17%,-3%,.,.,?
CCOC(=O)N1CCC(Oc2cnc3c(ccn3-c3cncnc3)c2)CC1,-2%[87.6 µM],10µM*,0%[87.6 µM],i,-8%[70.6 µM],-23%[172 µM]
Cc1noc(C)c1-c1cc(-c2cccc(F)c2)cn2cncc12,-17%[87.6 µM],45µM*,16%[87.6 µM],i,-21%[70.6 µM],?
O=C(c1ccccc1)N1CCN(c2nccc(Nc3ccccc3F)n2)CC1,-2%,?,1%,.,.,?
COc1cccc(CN2CCNc3cnc(Nc4ccccc4)cc3C2)c1,-3%[87.6 µM],?,-16%[87.6 µM],i,?,89µM*
COc1cccc(-c2ccccc2NC(=O)C2CCN(Cc3cc(F)ccc3F)CC2)c1,?,?,?,i,?,22µM*
CC(C)(O)CCc1cccc(C(=O)NCCNc2cccnc2)c1,5%,?,5%,i,-6%,32µM*
CCn1c(=O)c2c(cc(C)n2C)n(CC(=O)Nc2c(C)cccc2C)c1=O,28µM*,4%,?,i,-2%,-1%
SMILES,SNCA viab count,3T3 cytotox,SNCA expr inh,FLuc inh,NPR1 antag,HEK cytotox
COc1ccc(CNC(=O)c2cc3c(n2C)CCN(Cc2ccccc2)C3)cc1OC,-20%,-27%,-8%,i,?,40µM*
CC(C)NC(=O)c1ccc2nc(-c3ccccn3)oc2c1,1%,?,?,.,.,45µM*
COc1ccccc1-c1ccc(CN2CCCCC2C(=O)NCC(F)F)cc1 (stereo not given),.,45µM*!,.,.,.,?
CC1=NS(=O)(=O)N(C)C=C1C(=O)OCc1nc(-c2ccc3c(c2)OCO3)no1,12%,-6%,-13%,?,11µM*,-10%
Cc1cc(Cn2cc3c4c(cccc42)[C@H](CC(C)C)N[C@H](C(=O)NCc2ccccn2)C3)no1,-17%,?,-17%,i,-2%,32µM*
CCN1C(=O)CCc2cc(NC(=O)c3ccc(F)cc3)ccc21,-2%,?,124%,?,2%,40µM*
CC(C)C[C@@H]1N[C@H](C(=O)NCC2CC2)Cc2c[nH]c3cccc1c23,?,?,?,i,-23%[70.6 µM],35µM*
O=C(Cc1c[nH]c2ccccc12)N1CCC2(CC1)CC(OCC1CC1)CCO2 (stereo not given),9%,-25%,6%,i,-8%,?
O=C(CCn1ccc(=O)[nH]c1=O)NC1CCCN(CCCc2ccccc2)C1 (stereo not given),6%,-10%,19%,i,5%,-10%
COc1ccc(NC(=O)CN2C(=O)NC3(CCC(C(C)(C)C)CC3)C2=O)c(OC)c1 (stereo not given),3%,?,31%,i,0%,35µM*
COc1ccc(CN2CCN(c3ncnc4c3CCC4)CC2CCO)c(C)c1C (stereo not given),-9%,?,-9%,i,-25%,10µM*
Cc1ccc(OCc2nc(C3CCCN3C(=O)Nc3ccccc3)no2)cc1 (stereo not given),-2%,?,24%,.,.,89µM*
O=C1CO[C@H]2CCN(Cc3ccc(O)cc3)CC[C@@H]2N1c1ccccc1,5%[87.6 µM],?,15%[87.6 µM],i,-5%[70.6 µM],?
O=C(Nc1ccccc1)Nc1ccc([C@H]2OCC(=O)N(Cc3ccccc3)[C@@H]2CO)cc1,-15%[87.6 µM],89µM*,17%[87.6 µM],?,-17%[70.6 µM],71µM*
Cc1nnc2n1C(C)CN(C(=O)Cn1nnc(-c3ccc(F)cc3)n1)C2 (stereo not given),4%,-11%,-13%,i,1%,-20%
O=C(C[C@@H]1CCNC[C@@H]1Cc1cc(-c2ccc(F)cc2)on1)NCc1ccco1,-4%[87.6 µM],?,-5%[87.6 µM],i,-13%[70.6 µM],?
